Experimental data: PubChem BioAssay (NCI)
The panel holds about 79,000 compounds, 15% with a hit somewhere; the sample as a whole holds those more often. Active and inactive are the calls of the source. Cut-off read from the data, not from the text of the source: active = growth inhibition above about 70%; inactive = the rest.

Assays:
[1] = NCI Yeast Anticancer Drug Screen. Data for the rad52 strain (AID 147);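 note: 0% = growth of vehicle-treated control cultures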; details: S. cerevisiae rad52 mutant growth inhibition, active compounds read high
Outline: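 Read-out: growth inhibition versus vehicle-treated controls. Cells were a DNA repair-deficient yeast strain treated with compounds.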

[2] = NCI Yeast Anticancer Drug Screen. Data for the wt1 strain (AID 149);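 note: 0% = growth of vehicle-treated wt1 cultures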; details: S. cerevisiae wt1 strain (SPY 50644) growth inhibition, active compounds read high
Outline: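 Each compound is tested on wt1 yeast and the loss of growth versus vehicle gives the inhibition value.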

[3] = NCI Yeast Anticancer Drug Screen. Data for the rad50EPP+ strain (AID 151);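 note: 0% = growth of vehicle-treated control cultures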; details: S. cerevisiae rad50 mutant strain, active compounds read high
Outline: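 Growth inhibition read against vehicle controls in rad50EPP+ yeast, a strain altered in DNA damage repair, after compound exposure.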

[4] = NCI Yeast Anticancer Drug Screen. Data for the mgt1 strain (AID 153); details: S. cerevisiae mgt1 mutant growth inhibition, active compounds read high
Outline: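 mgt1 yeast grown with test compound; read-out is growth inhibition versus vehicle-treated cultures.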

[5] = NCI Yeast Anticancer Drug Screen. Data for the rad50 strain (AID 155);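 note: 0% = growth of vehicle-only cultures of the same strain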; details: S. cerevisiae rad50 strain growth inhibition, active compounds read high
Outline: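 Vehicle-treated cultures provide the reference for the growth inhibition reported for compound-exposed, repair-deficient yeast.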

[6] = NCI Yeast Anticancer Drug Screen. Data for the mec2-1 strain (AID 157); details: S. cerevisiae mec2-1 strain, active compounds read high
Outline: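 Yeast mec2-1 mutant treated with compound. Readout: growth inhibition vs vehicle controls.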

[7] = NCI Yeast Anticancer Drug Screen. Data for the rad14 strain (AID 159);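 note: 0% = growth of vehicle-treated control cultures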; details: S. cerevisiae rad14 strain growth inhibition, active compounds read high
Outline: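 Inhibition of growth is reported for a repair-deficient yeast mutant following compound treatment, calculated relative to cultures that received vehicle.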

[8] = NCI Yeast Anticancer Drug Screen. Data for the sgs1 mgt1 strain (AID 161);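 note: 0% = growth of cultures given vehicle only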; details: S. cerevisiae sgs1 mgt1 strain, active compounds read high
Outline: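 Test agents were incubated with a DNA-repair-mutant yeast strain. Growth was then read and compared against vehicle-treated controls.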

[9] = NCI Yeast Anticancer Drug Screen. Data for the CLN2oe strain (AID 163);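 note: 0% = growth of vehicle-only control cultures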; details: S. cerevisiae CLN2oe strain, active compounds read high
Outline: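 Read-out: yeast growth inhibition, expressed relative to vehicle-only controls. The strain bears an engineered cell-cycle alteration.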

[10] = NCI Yeast Anticancer Drug Screen. Data for the cln2 rad14 strain (AID 165);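 note: 0% = growth equal to vehicle treated cultures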; details: S. cerevisiae cln2 rad14 strain, active compounds read high
Outline: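 cln2 rad14 yeast strain; compound exposure; growth inhibition read vs vehicle controls.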

[11] = NCI Yeast Anticancer Drug Screen. Data for the bub3 strain (AID 167); details: S. cerevisiae bub3 mutant strain, active compounds read high
Outline: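 Mutant yeast screening strain plus compound; vehicle-treated cultures serve as the 0% inhibition reference.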

[12] = NCI Yeast Anticancer Drug Screen. Data for the wt2 strain (AID 169); details: S. cerevisiae wt2 strain growth inhibition, active compounds read high
Outline: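 Read-out: growth inhibition versus vehicle-treated control cultures after compound exposure of the yeast strain.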

[13] = NCI Yeast Anticancer Drug Screen. Data for the mlh1 strain (AID 171);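 note: 0% = growth of vehicle-treated control cultures of the same strain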; details: S. cerevisiae mlh1 strain growth inhibition, active compounds read high
Outline: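 Read-out: growth inhibition versus vehicle controls. Strain: engineered yeast with a defined DNA repair or cell cycle defect, compound-treated.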

[14] = NCI Yeast Anticancer Drug Screen. Data for the sgs1 strain (AID 173);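 note: 0% = growth of vehicle-only control cultures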; details: S. cerevisiae sgs1 mutant, active compounds read high
Outline: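 Read-out: yeast growth inhibition relative to vehicle controls, following compound exposure of a strain with a defined DNA repair/cell cycle alteration.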

[15] = NCI Yeast Anticancer Drug Screen. Data for the mlh1 rad18 strain (AID 175); details: S. cerevisiae mlh1 rad18 strain growth inhibition, active compounds read high
Outline: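 Yeast w/ defined DNA-repair lesions; compound exposure; growth vs vehicle controls → % inhibition.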

[16] = NCI Yeast Anticancer Drug Screen. Data for the rad18 strain (AID 177); details: S. cerevisiae rad18 mutant growth inhibition, active compounds read high
Outline: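 Readout: growth inhibition vs vehicle controls. Cells: genetically altered yeast strain, DNA repair defect.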

[17] = at 5.0 µM (retest, dose inferred, filed as 0.5)
[18] = at 50.0 µM (retest, dose inferred, filed as 5.0)

Measured: growth inhibition

CCCCCCCCCCCCCCCCCCOCC(O)COP(=O)(O)OCC1OC(n2cc(F)c(=O)[nH]c2=O)CC1O (stereo unspecified)
active: [1]; at 33.0 µM 97% | [1]; at 100.0 µM 97% | [2]; at 100.0 µM 93% | [3]; at 11.0 µM 70% | [3]; at 33.0 µM 88% | [3]; at 100.0 µM 89% | [4]; at 33.0 µM 98% | [4]; at 100.0 µM 98% | [5]; [17] 91% | [5]; at 33.0 µM 96% | [5]; [18] 99% | [5]; at 50.0 µM 87.6% | [5]; at 100.0 µM 98% | [6]; at 11.0 µM 74% | [6]; at 33.0 µM 90% | [6]; [18] 99% | [6]; at 50.0 µM 88.5% | [6]; at 100.0 µM 96% | [7]; at 100.0 µM 95% | [8]; [18] 98% | [8]; at 50.0 µM 88.3% | [9]; at 33.0 µM 96% | [9]; at 100.0 µM 99% | [10]; [18] 96% | [10]; at 50.0 µM 89.8% | [11]; at 33.0 µM 74% | [11]; [18] 91% | [11]; at 50.0 µM 82.3% | [11]; at 100.0 µM 94% | [12]; at 33.0 µM 88% | [12]; at 100.0 µM 94% | [13]; at 33.0 µM 96% | [13]; at 100.0 µM 97% | [14]; at 11.0 µM 81% | [14]; at 33.0 µM 95% | [14]; at 100.0 µM 97% | [15]; [18] 99% | [15]; at 50.0 µM 91.2% | [16]; at 33.0 µM 97% | [16]; at 100.0 µM 98%
inactive: [1]; at 1.2 µM 15% | [1]; at 3.7 µM 16% | [1]; at 11.0 µM 61% | [2]; at 1.2 µM 17% | [2]; at 3.7 µM 4% | [2]; at 11.0 µM -7% | [2]; at 33.0 µM 16% | [3]; at 1.2 µM 42% | [3]; at 3.7 µM 38% | [4]; at 1.2 µM 30% | [4]; at 3.7 µM 25% | [4]; at 11.0 µM 64% | [5]; at 1.2 µM 18% | [5]; at 3.7 µM -10% | [5]; at 11.0 µM 54% | [6]; at 1.2 µM 4% | [6]; at 3.7 µM 12% | [6]; [17] 51% | [7]; at 1.2 µM 27% | [7]; at 3.7 µM 9% | [7]; at 11.0 µM -5% | [7]; at 33.0 µM 63% | [8]; [17] -34% | [9]; at 1.2 µM 30% | [9]; at 3.7 µM 28% | [9]; at 11.0 µM 60% | [10]; [17] 1% | [11]; at 1.2 µM 14% | [11]; at 3.7 µM 28% | [11]; [17] -12% | [11]; at 11.0 µM 1% | [12]; at 1.2 µM -57% | [12]; at 3.7 µM -83% | [12]; at 11.0 µM 58% | [13]; at 1.2 µM 32% | [13]; at 3.7 µM 19% | [13]; at 11.0 µM 54% | [14]; at 1.2 µM 26% | [14]; at 3.7 µM 19% | [15]; [17] 24% | [16]; at 1.2 µM 27% | [16]; at 3.7 µM -2% | [16]; at 11.0 µM 52%

COc1ccc(O)c(/C=N\Nc2ccccc2)c1
active: [3]; at 100.0 µM 70% | [5]; [18] 71% | [5]; at 50.0 µM 99.4% | [5]; at 100.0 µM 73% | [6]; at 50.0 µM 99.3% | [7]; at 100.0 µM 94% | [8]; at 50.0 µM 98.8% | [10]; at 50.0 µM 99% | [11]; at 50.0 µM 98.9% | [12]; at 100.0 µM 96% | [13]; at 100.0 µM 74% | [14]; at 100.0 µM 94% | [15]; at 50.0 µM 98.5%
inactive: [1]; at 1.2 µM -10% | [1]; at 3.7 µM -11% | [1]; at 11.0 µM -3% | [1]; at 33.0 µM 54% | [1]; at 100.0 µM 55% | [2]; at 1.2 µM -1% | [2]; at 3.7 µM 5% | [2]; at 11.0 µM 11% | [2]; at 33.0 µM 12% | [2]; at 100.0 µM 33% | [3]; at 1.2 µM -8% | [3]; at 3.7 µM -18% | [3]; at 11.0 µM 13% | [3]; at 33.0 µM 50% | [4]; at 1.2 µM -6% | [4]; at 3.7 µM -7% | [4]; at 11.0 µM -6% | [4]; at 33.0 µM -6% | [4]; at 100.0 µM 36% | [5]; at 1.2 µM -14% | [5]; at 3.7 µM -9% | [5]; [17] -124% | [5]; at 11.0 µM -4% | [5]; at 33.0 µM 25% | [6]; at 1.2 µM -6% | [6]; at 3.7 µM -5% | [6]; [17] -52% | [6]; at 11.0 µM -5% | [6]; at 33.0 µM -5% | [6]; [18] -12% | [6]; at 100.0 µM -2% | [7]; at 1.2 µM 0% | [7]; at 3.7 µM -1% | [7]; at 11.0 µM 5% | [7]; at 33.0 µM 30% | [8]; [17] -64% | [8]; [18] -22% | [9]; at 1.2 µM -8% | [9]; at 3.7 µM -9% | [9]; at 11.0 µM -14% | [9]; at 33.0 µM -14% | [9]; at 100.0 µM 21% | [10]; [17] -61% | [10]; [18] -19% | [11]; at 1.2 µM -9% | [11]; at 3.7 µM -9% | [11]; [17] -73% | [11]; at 11.0 µM -9% | [11]; at 33.0 µM 6% | [11]; [18] -4% | [11]; at 100.0 µM 49% | [12]; at 1.2 µM 3% | [12]; at 3.7 µM 8% | [12]; at 11.0 µM 21% | [12]; at 33.0 µM 51% | [13]; at 1.2 µM -13% | [13]; at 3.7 µM -8% | [13]; at 11.0 µM -7% | [13]; at 33.0 µM -2% | [14]; at 1.2 µM -13% | [14]; at 3.7 µM -9% | [14]; at 11.0 µM 11% | [14]; at 33.0 µM 39% | [15]; [17] -132% | [15]; [18] 13% | [16]; at 1.2 µM -9% | [16]; at 3.7 µM -8% | [16]; at 11.0 µM -2% | [16]; at 33.0 µM 14% | [16]; at 100.0 µM 54%
